# Results as given in article PMC12136788.
# In all, about 24,000 sequences were measured (“enrichment r”: median about 0.99, highest 2% from about 3.7 on). The list comes from a sample in which the highest values are over-represented; it also holds similar and randomly drawn sequences.
# T1: UNK ZnF1-3 (human, UniProt Q9C0B0 31-174)
# T1 sequence: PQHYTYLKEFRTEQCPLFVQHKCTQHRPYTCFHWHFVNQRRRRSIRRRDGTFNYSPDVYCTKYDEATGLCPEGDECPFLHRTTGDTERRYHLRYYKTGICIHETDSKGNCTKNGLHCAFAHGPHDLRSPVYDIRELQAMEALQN
# B1: chr3:133545784:133545785:-_ENSG00000154917_ENST00000285208|hu_mus|motif|central (ssRNA)
# RNA: GGGAGUUCUACAGUCCGACGAUCGAGGAUGUGAGUGUGUGUAUGUGUGCGCGCGAAGGGUGUAUACACAAGUCUAUCUCGGUGUAUAAUUAUGUACACACAUAUAAAAACUAAACACGUGACGUUUCGAUUAUGCUCGUACAUCAACAGAGGAUUGAGCAUCA
# B2: chr1:39494564:39494565:+_ENSG00000168653_ENST00000372967|hu_hu|motif|central (ssRNA)
# RNA: GGGAGUUCUACAGUCCGACGAUCACCUGCACGUCUCAUCGUUUUCUGCCGAAGCAAACACUCUACGAAAUCAUCAUAUUCGGUCUUGCACUCUUUCUCUGCCCGAGUAUAACCGAUUCCAUGUGCACAUUCUAUCCAUUCUUUCAACAGAGGAUUGAGCAUCA
# B3: 121693014_121693134_369_3pUTR_ENSMUSG00000060227_ENSMUST00000078752|mouse|control|control (ssRNA)
# RNA: GGGAGUUCUACAGUCCGACGAUCUUCUCCAAGCGCCCGCGGGCCACCUCGGUGCGCUGGACCUGGCCCUGCAGCUCGGCCACCUCCUCCUGAAGCAGAACGUGGCGGGAGGAGAUGCUCCAGUAGUUGAAGGCAAGGACGACGCAACAGAGGAUUGAGCAUCA
# B4: chr19:47610742:47610743:-_ENSMUSG00000042694_ENSMUST00000049369|mus_hu|FALSE|FALSE (ssRNA)
# RNA: GGGAGUUCUACAGUCCGACGAUCUGGCACCUGGCGGGACUCCUUCAUGUCCAGGAUAUCCCUGAUGUAGAGUUUUGCAAAGGCUAGAAACACAGGAUCCAAACCCCACAAGAGGGAAGGGGUCUCCUCUUCACACCGGCUGGACAACAGAGGAUUGAGCAUCA
# B5: chr16:94646735:94646736:+_ENSMUSG00000040785_ENSMUST00000117648|mus_mus|motif|central (ssRNA)
# RNA: GGGAGUUCUACAGUCCGACGAUCUGUUUUUAACUUUUUCCAGCAGUUCAUAUGAAAUUCUACCUUACAGUAUUGGCAACAGCGGAUUCGUAUAAAACCCUUAAAGUCUGGAUCAGUUAAGUAAAUCUGAAUUUUAGAAUAUCCCAACAGAGGAUUGAGCAUCA
# B6: chr6:145182920:145182921:-_ENSMUSG00000030265_ENSMUST00000032399|mus_hu|motif|central (ssRNA)
# RNA: GGGAGUUCUACAGUCCGACGAUCCUCCUCUUGACCUGCUGUGUCGAGAAUAUCCAAGAGACAGGUUUCUCCAUCAAUUACGGCUUGCUUCCUGUAGGAAUCCUCUAUUGUUGGAUCAUAUUCGUCCACAAAAUGAUUCUGAAUCAACAGAGGAUUGAGCAUCA
# Biological target: T1, UNK ZnF1-3
# Assay: nsRBNS (natural sequence RNA bind-n-seq); RBNS binding buffer (assumed for nsRBNS): 25 mM Tris pH 7.5, 150 mM KCl, 3 mM MgCl2, 0.01% Triton X-100, 500 ug/ml BSA, 20 U/ml SUPERase-In, 4 C; UNK is unkempt and MSI1 is Musashi-1; names of the RNAs are library labels; protein concentration not given here; high values mean tight binding
row,Binder,binding signal
1,B1,1.66 enrichment R
2,B2,0.521 enrichment R
3,B3,0.777 enrichment R
4,B4,0.707 enrichment R
5,B5,1.03 enrichment R
6,B6,0.665 enrichment R
